Measurements as given in PubChem BioAssay AID1851 (National Center for Advancing Translational Sciences (NCATS), 2009).
About 5,100 (32%) of roughly 16,000 compounds were called active. Roughly 25% stayed inconclusive and do not appear here. Some of the results follow. Unmarked numbers belong to inactive results. Calls follow the shape of the dose curve; as a rule, active = well fitted curve in the direction sought with a large enough effect; inconclusive = small, poorly fitted or top-dose-only effect, or effect the other way; inactive = no such curve, though single readings can be large or run the other way.
% is scaled to controls: 0 for no effect and ±100 for the full control effect.

Each compound was assayed against Cytochrome P450 3A4 (Homo sapiens) (UniProt P08684) (assay: Cytochrome panel assay with activity outcomes). Details: recombinant CYP, pro-luciferin dealkylation, luminescence, p450-cyp3a4; series mostly up to 57.1 µM.
Sequence of Cytochrome P450 3A4 (Homo sapiens) (P08684 whole entry, looked up): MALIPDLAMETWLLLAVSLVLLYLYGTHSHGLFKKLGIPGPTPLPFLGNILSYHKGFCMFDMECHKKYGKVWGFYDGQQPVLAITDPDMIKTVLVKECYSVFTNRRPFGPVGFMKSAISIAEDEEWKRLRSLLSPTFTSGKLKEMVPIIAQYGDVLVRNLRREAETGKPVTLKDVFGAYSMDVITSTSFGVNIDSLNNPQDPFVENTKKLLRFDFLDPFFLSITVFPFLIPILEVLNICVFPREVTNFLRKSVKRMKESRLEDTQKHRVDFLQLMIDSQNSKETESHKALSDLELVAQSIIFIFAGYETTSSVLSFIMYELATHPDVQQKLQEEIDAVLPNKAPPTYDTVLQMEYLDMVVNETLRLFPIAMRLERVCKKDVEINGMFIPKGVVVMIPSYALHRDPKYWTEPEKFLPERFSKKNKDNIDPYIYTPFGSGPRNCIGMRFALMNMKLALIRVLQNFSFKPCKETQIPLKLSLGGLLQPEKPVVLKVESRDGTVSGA
For `Cc1ccsc1/C=C1/SC(=O)N(CC(=O)N2CCOCC2)C1=O`, the AC50 was “inactive”. In the case of `CN(C(=O)COc1cccc(Br)c1)C1CCS(=O)(=O)C1` (stereo not given), the AC50 is reported as “inactive”. `CC(C)CC(=O)N1CCC(N2CCN(c3ccccc3)CC2)CC1` showed an activity, negative = inhibition of 6.02% [at 2.29 µM]. In the case of `CC(=O)Nc1ccc(NC2=Nc3ccccc3N3C2=Nc2c(c(C)nn2-c2ccccc2)C3c2ccccc2)cc1` (stereo not given), the AC50 is reported as “inactive”. With `CCCCN(CC)Cc1ccc(CNC(=O)Nc2ccc(OC)cc2OC)o1` the AC50 was 22.4 µM (active). For `COC(=O)C1=C(NC(=O)c2cccs2)CCS1`, the AC50 was 15.8 µM (active). For `O=C(O)c1ccc([N+](=O)[O-])c(P(=O)(O)O)c1`, the activity, negative = inhibition was -2.76% [at 11.4 µM]. For `CCN1CCCC1CNC(=O)CSCc1nc(-c2ccccc2C)oc1C` (stereo not given), the AC50 was 6.31 µM (active). With `NC1(C(=O)O)CC(C(=O)O)C1` (stereo not given) the AC50 was “inactive”. With `C[C@H](CO)NC(=O)[C@H](C)[C@@H]1C[C@@]1(C)[C@@H](NC(=O)OCc1ccccc1)c1ccccc1` the AC50 was 5.01 µM (active). For `O=C(OCc1ccccc1)/C(=C/c1ccc(Cl)cc1)NC(=O)c1ccccc1Cl`, the AC50 was 0.178 µM (active). In the case of `CC(O)CN(CCC(N)=O)CCC(N)=O` (stereo not given), the AC50 is reported as “inactive”. `C/C(CCN1CCCCc2nc(C)c(C)cc21)=N\O[C@@H](C)CN1CCCCc2nc(C)c(C)cc21` was tested, and the AC50 was 3.98 µM (active). `Cn1ncc([N+](=O)[O-])c1C(=O)N1CCOCC1` was tested, and the activity, negative = inhibition was -9.46% [at 2.29 µM]. In the case of `O=c1c(-c2nc3ccccc3s2)cccn1Cc1ccccc1`, the AC50 is reported as 17.8 µM (active). `CCOc1ccc(-c2nnc3n2N=C(c2ccc(OC)cc2)CS3)cc1` was tested, and the AC50 was 15.8 µM (active). In the case of `O=C(CSc1nnc(CNc2ccccc2)o1)N1CCCc2ccccc21`, the AC50 is reported as 8.91 µM (active). With `COc1ccc(N2CCc3c(C)nc4c(OC)cc(OC)cc4c32)c(OC)c1` the AC50 was 5.01 µM (active). In the case of `CCn1ccc(C(=O)NC2=C(C#N)CCC2)n1`, the AC50 is reported as “inactive”. `O=C(O)/C(Cc1ccc([N+](=O)[O-])cc1)=N/O` showed an activity, negative = inhibition of -11.6% [at 11.4 µM]. With `COc1ccc(-c2n[nH]c(C)c2-c2ccc(Cl)cc2)c(O)c1` the AC50 was 14.1 µM (active). `CCCS(=O)(=O)N1CCN(CC2CC=CCC2)CC1` (stereo not given) was tested, and the AC50 was “inactive”. `CNC(C)c1cc(OC)ccc1OC` (stereo not given) was tested, and the AC50 was “inactive”. Compound `N[C@@H](Cc1[nH]nc2ccccc12)C(=O)O` has an activity, negative = inhibition of -7.68% [at 11.4 µM]. Compound `NCCCc1ccc2oc3ccccc3c2c1` has an activity, negative = inhibition of 0.505% [at 11.4 µM]. In the case of `CCc1c2c(nc3c(C(C)C)cccc13)-c1cccc(=O)n1C2`, the AC50 is reported as 15.8 µM (active). `CN(Cc1ccco1)c1cc(-c2ccccc2Cl)ncn1` was tested, and the AC50 was “inactive”. For `CC1Cc2ccccc2N1C(=O)Cn1cc([N+](=O)[O-])cn1` (stereo not given), the AC50 was “inactive”. In the case of `Cc1ccc(OCC(=O)Nn2cnc3ccccc32)cc1`, the AC50 is reported as 7.94 µM (active). With `COc1cc(NC(=O)c2c(F)cccc2F)nc(OC)n1` the AC50 was “inactive”. With `CCOC(=O)c1ccccc1NC(=O)/C(C)=C/C(=O)O` the AC50 was “inactive”. With `CCOc1ccc(OCc2ccc(C(=O)NCc3cccnc3)o2)cc1` the AC50 was 2.82 µM (active). With `COC(=O)C1=C(N)Oc2cc(C)n(CC3CCCO3)c(=O)c2C1c1ccccc1OC` (stereo not given) the AC50 was 6.31 µM (active). For `COc1ccc(Sc2nc3ccccc3n3c(C(F)(F)F)nnc23)cc1`, the activity, negative = inhibition was -0.72% [at 11.4 µM]. For `CCOC(=O)Cn1nnc2c(sc3nc4c(c(-c5ccc(Cl)cc5)c32)CCC4)c1=O`, the AC50 was “inactive”. In the case of `Cc1cc(C)nc(SCc2nnc(SCC(N)=O)n2Cc2ccco2)n1`, the AC50 is reported as 15.8 µM (active). With `Cc1cccc(CNc2ncncc2-c2cccc(NS(C)(=O)=O)c2)c1` the AC50 was 0.158 µM (active). `CN(C)CCCn1c2c3ccccc3ccc2c2oc(=O)c3ccccc3c21` showed an activity, negative = inhibition of 3.83% [at 11.4 µM]. For `COC(=O)c1cn(NC(=O)c2ccc(F)cc2)c(=O)c2ccccc12`, the activity, negative = inhibition was -2.1% [at 2.29 µM]. `Oc1ccc2ccccc2c1Cc1c(O)ccc2ccccc12` showed an activity, negative = inhibition of -19% [at 11.4 µM]. With `CCOCCn1c(CN(Cc2ccccc2)Cc2ccccc2)nc2c1c(=O)[nH]c(=O)n2C` the AC50 was 15.8 µM (active). In the case of `N[C@@H](Cn1cc(F)c(=O)[nH]c1=O)C(=O)O`, the AC50 is reported as “inactive”. With `Cc1cccc(OCC(=O)N/N=C\C=C\c2ccc3c(c2)OCO3)c1C` the AC50 was 2.24 µM (active). In the case of `Cc1nc(NC(=O)c2ccccc2)sc1-c1csc(Nc2ccc(F)cc2)n1`, the AC50 is reported as 10 µM (active). For `Cc1cccc(C)c1NC(=S)NC(=O)CCc1ccccc1`, the AC50 was 12.6 µM (active). With `N=C(N)SCCc1ccncc1` the activity, negative = inhibition was 4.88% [at 11.4 µM]. `N[C@H](C(=O)O)[C@@H](O)c1cnc[nH]1` showed an activity, negative = inhibition of -12.3% [at 11.4 µM]. `CCOc1ccccc1NC(=O)C1=C(C)NC(=O)NC1c1cccc(OC)c1OC` (stereo not given) was tested, and the AC50 was 3.98 µM (active). For `COc1ccc(-n2c(=O)c(-c3ccc(Cl)cc3)nc3cnc(N4CCNCC4)nc32)cc1`, the AC50 was “inactive”. With `Cc1c(C(=O)N2CCCCCC2)nnn1-c1nonc1N` the AC50 was 11.2 µM (active). In the case of `CC(C)CN(CC(C)C)S(=O)(=O)N1CCC(C(=O)NCc2ccc(F)cc2)CC1`, the AC50 is reported as 15.8 µM (active). With `O=C(/C=C/c1cccc(Cl)c1)Nc1ccncc1` the AC50 was 0.178 µM (active). `Cc1oc(-c2cccc(Cl)c2)[n+]([O-])c1C` was tested, and the AC50 was “inactive”. In the case of `CSc1nc(O)c(Cc2ccccc2)c(=O)[nH]1`, the AC50 is reported as “inactive”. In the case of `CCCCN(C)S(=O)(=O)c1ccc(C(=O)Nc2nnc(CSC)o2)cc1`, the AC50 is reported as “inactive”. For `CCCn1c2c(c(O)c(C(=O)NCc3ccccc3)c1=O)CCCC2`, the AC50 was 17.8 µM (active). With `C[C@@H]1/C=C\CC(=O)OC[C@H](C)C(=O)N2CCC[C@@H]2C(=O)OC1` the activity, negative = inhibition was -18.8% [at 11.4 µM]. `O=C(O)c1[nH]c2c([N+](=O)[O-])cc([N+](=O)[O-])cc2c1C(=O)O` showed an activity, negative = inhibition of 3.73% [at 11.4 µM]. With `C/C(CCc1ccc2c(c1)OCO2)=N\N=C1\NC(=O)CC(C(=O)Nc2ccccc2)S1` (stereo not given) the AC50 was 2.24 µM (active). Work on `Nc1nc2c(c(=O)[nH]1)N[C@H](CCNc1ccc(C(=O)O)cc1)CN2` yielded an activity, negative = inhibition of -0.744% [at 11.4 µM]. With `O=C(O)C1(Nc2ccc(Cl)cc2)CCCC1` the activity, negative = inhibition was -9.17% [at 11.4 µM]. For `Cc1cc(C(=O)CC#N)c(C)n1CC(F)(F)F`, the AC50 was 3.16 µM (active). `CCCCCCCCCCCCCCSCC(=O)O` was tested, and the AC50 was “inactive”. For `O=S(=O)(N/N=C\C=C\c1ccccc1)c1ccc(Br)cc1`, the AC50 was 14.1 µM (active). For `O=C1Oc2ccccc2C2(O)C3CCCCCC3C12` (stereo not given), the activity, negative = inhibition was -27.4% [at 11.4 µM]. `COc1ccc(/C=C2\CCCC3C2=NN(C(=O)c2ccco2)C3c2ccc(OC)c(OC)c2)cc1OC` (stereo not given) was tested, and the AC50 was 7.94 µM (active). With `COc1cccc(OC)c1/C(O)=C(\C#N)c1nc2ccccc2[nH]1` the AC50 was 2 µM (active). `CCCCC(=O)Nc1nnc(SCC(=O)NC2CCCC2)s1` gave an activity, negative = inhibition of -12.4% [at 2.29 µM]. For `O=c1n(CCCN2CCN(c3cccc(Cl)c3)CC2)nc2ccccn12`, the AC50 was “inactive”. `COc1ncc2nc(-c3cn(C)c4ccccc34)c(=O)n(CCC#N)c2n1` was tested, and the AC50 was 6.31 µM (active). With `C/C(=N\N=C(c1ccccc1)c1ccccc1)c1cccs1` the AC50 was 14.1 µM (active). For `Cc1cccc(CNc2cc(-c3cccc(NS(C)(=O)=O)c3)ncn2)c1`, the AC50 was 2 µM (active). In the case of `c1ccc(-c2n[nH]c(-c3ccccc3)c2-c2nc3ccccc3[nH]2)cc1`, the AC50 is reported as 2.24 µM (active). In the case of `O=C(Cc1cccs1)N/N=C/C(Br)=C/c1ccccc1`, the AC50 is reported as “inactive”. `Fc1ccccc1OCCCCSc1ncccn1` was tested, and the AC50 was “inactive”. `CN(C)c1ncnc2c1ncn2CCn1cnc2c(N(C)C)ncnc21` was tested, and the activity, negative = inhibition was 8.51% [at 11.4 µM]. In the case of `NC(CSS(=O)(=O)O)=N[C@@H]1C[C@H]2CC[C@@H]1C2`, the activity, negative = inhibition is reported as -19.6% [at 11.4 µM]. For `NS(=O)(=O)c1cccc2c1c([N+](=O)[O-])cc1nc(O)c(O)nc12`, the AC50 was “inactive”. In the case of `NC(=O)OCC(COC(N)=O)c1ccccc1`, the AC50 is reported as “inactive”. With `COc1ccc(C(=O)c2ccccc2)cc1Br` the AC50 was “inactive”. With `O=C(CC1C(=O)N(c2ccc(Cl)cc2)C(=S)N1CCc1ccncc1)Nc1ccc(F)cc1` (stereo not given) the AC50 was 1.26 µM (active). For `O=C(O)C1CCCN1C(=O)OCc1ccccc1` (stereo not given), the AC50 was “inactive”. With `Cc1ccnc(N)c1` the AC50 was “inactive”. `COc1ccc(C(=O)c2ccc(OC)c(OC)c2)cc1OC` was tested, and the AC50 was 15.8 µM (active). For `CCOC(=O)c1sc(C)c(C(=O)NCC(C)(C)CN(C)C)c1N`, the AC50 was “inactive”. For `O=C(CSc1nc2ccccc2[nH]1)NCCN1CCCCC1`, the AC50 was “inactive”. For `CCCCOC(=O)Nc1nc2ccccc2s1`, the activity, negative = inhibition was 0.331% [at 11.4 µM]. For `COc1ccccc1CN1CCC2(CC1)CCN(C(=O)c1cccn1C)CC2`, the AC50 was “inactive”. In the case of `CCCCOC(=O)CSCC(=O)Nc1cc(C)on1`, the activity, negative = inhibition is reported as -0.1% [at 11.4 µM]. With `COC(=O)CSc1nnc(C)n1-c1cccc(OC)c1` the AC50 was “inactive”. `O=C1c2cccnc2C(O)N1C1CCCCC1` (stereo not given) was tested, and the AC50 was “inactive”. For `Cc1nc2cnc(N3CCNCC3)nc2n(Cc2ccc(F)cc2)c1=O`, the AC50 was 15.8 µM (active). Work on `Cc1cccc(C)c1NC(=O)[C@H](C)N` yielded an activity, negative = inhibition of -11.4% [at 25.6 µM]. For `COc1cccc(Nc2ncc3nc(-c4cccs4)c(=O)n(Cc4cccs4)c3n2)c1`, the AC50 was “inactive”. For `O=C(OCC#CCSc1nnc(-c2cccc3ccccc23)o1)c1ccco1`, the AC50 was 7.94 µM (active).
